“And” between values parts separate entries of the source, which are not always exact repeats. Equal entries are not always repeated.
Assays:
[1] = molecular target: Tyrosine-protein kinase SYK (Homo sapiens) (UniProt P43405); conditions: at 1 µM
[2] = molecular target: T1, Tyrosine-protein kinase Tec (Homo sapiens) (UniProt P42680); conditions: at 0.1 µM
T1 sequence (whole entry): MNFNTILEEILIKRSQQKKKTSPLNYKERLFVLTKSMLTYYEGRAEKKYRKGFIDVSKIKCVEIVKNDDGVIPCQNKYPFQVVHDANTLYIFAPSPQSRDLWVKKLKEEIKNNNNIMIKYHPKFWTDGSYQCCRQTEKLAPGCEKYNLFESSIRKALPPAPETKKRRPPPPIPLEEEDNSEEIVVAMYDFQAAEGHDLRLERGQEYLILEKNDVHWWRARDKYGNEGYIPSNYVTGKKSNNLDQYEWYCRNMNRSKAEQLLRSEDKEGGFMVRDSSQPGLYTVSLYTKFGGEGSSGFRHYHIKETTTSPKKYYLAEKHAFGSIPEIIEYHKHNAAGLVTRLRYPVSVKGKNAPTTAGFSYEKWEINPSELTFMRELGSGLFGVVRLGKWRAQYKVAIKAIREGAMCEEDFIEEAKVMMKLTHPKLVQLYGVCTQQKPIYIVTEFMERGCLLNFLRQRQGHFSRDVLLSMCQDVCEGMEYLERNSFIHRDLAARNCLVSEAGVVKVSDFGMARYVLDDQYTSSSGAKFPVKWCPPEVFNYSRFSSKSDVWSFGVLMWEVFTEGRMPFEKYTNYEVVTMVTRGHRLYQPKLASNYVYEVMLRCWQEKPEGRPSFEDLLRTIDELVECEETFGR

[3] = molecular target: T1, Tyrosine-protein kinase Tec (Homo sapiens); conditions: at 1 µM
[4] = molecular target: Angiopoietin-1 receptor (Homo sapiens) (UniProt Q02763); conditions: at 0.1 µM
[5] = molecular target: Angiopoietin-1 receptor (Homo sapiens) (UniProt Q02763); conditions: at 1 µM
[6] = molecular target: T2, Non-receptor tyrosine-protein kinase TNK1 (Homo sapiens) (UniProt Q13470); conditions: at 0.1 µM
T2 sequence (whole entry): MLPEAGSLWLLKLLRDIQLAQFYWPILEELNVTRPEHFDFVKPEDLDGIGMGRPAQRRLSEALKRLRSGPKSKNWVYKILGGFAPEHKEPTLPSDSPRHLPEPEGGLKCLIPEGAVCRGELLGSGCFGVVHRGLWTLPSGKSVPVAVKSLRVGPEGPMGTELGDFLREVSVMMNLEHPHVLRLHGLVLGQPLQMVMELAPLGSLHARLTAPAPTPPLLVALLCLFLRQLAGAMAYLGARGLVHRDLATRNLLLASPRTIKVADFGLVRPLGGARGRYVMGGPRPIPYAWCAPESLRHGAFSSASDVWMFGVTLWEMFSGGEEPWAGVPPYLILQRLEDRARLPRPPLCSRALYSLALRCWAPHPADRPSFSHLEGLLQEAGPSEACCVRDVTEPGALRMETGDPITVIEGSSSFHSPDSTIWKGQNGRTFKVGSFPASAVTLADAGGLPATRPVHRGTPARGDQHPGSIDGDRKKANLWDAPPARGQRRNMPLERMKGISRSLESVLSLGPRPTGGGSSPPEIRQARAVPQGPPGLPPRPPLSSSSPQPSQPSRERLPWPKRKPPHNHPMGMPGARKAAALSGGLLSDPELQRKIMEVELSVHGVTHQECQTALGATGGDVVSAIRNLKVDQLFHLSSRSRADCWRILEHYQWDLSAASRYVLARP

[7] = molecular target: T2, Non-receptor tyrosine-protein kinase TNK1 (Homo sapiens); conditions: at 1 µM
[8] = molecular target: Activated CDC42 kinase 1 (Homo sapiens) (UniProt Q07912); conditions: at 0.1 µM
[9] = molecular target: Activated CDC42 kinase 1 (Homo sapiens) (UniProt Q07912); conditions: at 1 µM
[10] = molecular target: High affinity nerve growth factor receptor (Homo sapiens) (UniProt P04629); conditions: at 0.1 µM;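 further: each value is a mean of replicate percent inhibition readings against TRKA kinase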
Sequence of High affinity nerve growth factor receptor (Homo sapiens) (P04629 33-796 limits assumed): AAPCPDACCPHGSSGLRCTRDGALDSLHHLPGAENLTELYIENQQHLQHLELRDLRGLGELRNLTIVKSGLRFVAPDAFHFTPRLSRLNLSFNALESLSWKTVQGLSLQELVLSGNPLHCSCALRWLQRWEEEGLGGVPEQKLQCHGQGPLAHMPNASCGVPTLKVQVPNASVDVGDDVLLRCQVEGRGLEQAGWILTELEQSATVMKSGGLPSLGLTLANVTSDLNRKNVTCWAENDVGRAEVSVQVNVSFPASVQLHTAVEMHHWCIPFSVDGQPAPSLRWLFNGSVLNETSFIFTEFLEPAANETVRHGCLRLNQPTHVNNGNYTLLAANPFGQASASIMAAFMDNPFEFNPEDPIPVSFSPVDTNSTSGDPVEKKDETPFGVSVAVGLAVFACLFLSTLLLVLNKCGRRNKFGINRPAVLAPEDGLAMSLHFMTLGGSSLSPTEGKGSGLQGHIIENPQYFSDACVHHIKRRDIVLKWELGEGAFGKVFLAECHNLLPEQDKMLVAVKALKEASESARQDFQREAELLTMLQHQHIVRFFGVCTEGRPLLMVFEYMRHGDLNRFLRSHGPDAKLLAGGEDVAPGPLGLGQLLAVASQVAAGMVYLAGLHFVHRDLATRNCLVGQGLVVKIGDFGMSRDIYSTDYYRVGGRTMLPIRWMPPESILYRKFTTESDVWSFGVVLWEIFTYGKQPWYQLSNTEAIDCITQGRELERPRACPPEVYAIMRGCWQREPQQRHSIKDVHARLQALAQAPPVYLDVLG

Sequence of Angiopoietin-1 receptor (Homo sapiens) (Q02763 whole entry): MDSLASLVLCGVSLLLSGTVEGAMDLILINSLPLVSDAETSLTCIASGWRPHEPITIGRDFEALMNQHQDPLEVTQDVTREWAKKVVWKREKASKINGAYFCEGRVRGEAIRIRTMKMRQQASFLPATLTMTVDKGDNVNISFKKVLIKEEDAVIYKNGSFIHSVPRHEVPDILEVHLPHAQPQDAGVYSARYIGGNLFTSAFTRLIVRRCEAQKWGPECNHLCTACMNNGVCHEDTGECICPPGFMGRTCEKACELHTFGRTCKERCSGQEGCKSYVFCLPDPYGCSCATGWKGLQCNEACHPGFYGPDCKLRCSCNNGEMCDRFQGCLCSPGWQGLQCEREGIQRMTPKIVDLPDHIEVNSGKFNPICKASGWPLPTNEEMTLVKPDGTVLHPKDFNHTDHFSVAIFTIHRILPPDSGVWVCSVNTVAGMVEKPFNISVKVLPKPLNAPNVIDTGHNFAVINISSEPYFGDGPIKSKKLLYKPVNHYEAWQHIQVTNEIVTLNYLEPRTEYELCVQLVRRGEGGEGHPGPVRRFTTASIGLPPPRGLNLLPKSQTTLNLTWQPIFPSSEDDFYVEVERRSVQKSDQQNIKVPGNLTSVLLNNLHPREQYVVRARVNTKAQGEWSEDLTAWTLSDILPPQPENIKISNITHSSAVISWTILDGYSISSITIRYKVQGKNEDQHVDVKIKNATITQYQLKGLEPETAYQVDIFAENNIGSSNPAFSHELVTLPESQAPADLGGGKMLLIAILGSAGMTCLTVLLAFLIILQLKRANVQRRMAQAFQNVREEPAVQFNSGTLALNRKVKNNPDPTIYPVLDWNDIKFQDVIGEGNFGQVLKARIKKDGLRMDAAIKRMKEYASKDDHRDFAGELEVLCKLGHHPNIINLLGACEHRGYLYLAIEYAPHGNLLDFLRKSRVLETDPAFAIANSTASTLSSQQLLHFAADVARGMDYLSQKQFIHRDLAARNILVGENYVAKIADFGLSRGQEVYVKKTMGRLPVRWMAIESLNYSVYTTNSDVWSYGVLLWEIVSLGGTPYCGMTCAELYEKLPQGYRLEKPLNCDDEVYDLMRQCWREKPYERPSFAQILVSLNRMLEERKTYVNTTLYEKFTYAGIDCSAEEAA
Sequence of Activated CDC42 kinase 1 (Homo sapiens) (Q07912 whole entry, looked up): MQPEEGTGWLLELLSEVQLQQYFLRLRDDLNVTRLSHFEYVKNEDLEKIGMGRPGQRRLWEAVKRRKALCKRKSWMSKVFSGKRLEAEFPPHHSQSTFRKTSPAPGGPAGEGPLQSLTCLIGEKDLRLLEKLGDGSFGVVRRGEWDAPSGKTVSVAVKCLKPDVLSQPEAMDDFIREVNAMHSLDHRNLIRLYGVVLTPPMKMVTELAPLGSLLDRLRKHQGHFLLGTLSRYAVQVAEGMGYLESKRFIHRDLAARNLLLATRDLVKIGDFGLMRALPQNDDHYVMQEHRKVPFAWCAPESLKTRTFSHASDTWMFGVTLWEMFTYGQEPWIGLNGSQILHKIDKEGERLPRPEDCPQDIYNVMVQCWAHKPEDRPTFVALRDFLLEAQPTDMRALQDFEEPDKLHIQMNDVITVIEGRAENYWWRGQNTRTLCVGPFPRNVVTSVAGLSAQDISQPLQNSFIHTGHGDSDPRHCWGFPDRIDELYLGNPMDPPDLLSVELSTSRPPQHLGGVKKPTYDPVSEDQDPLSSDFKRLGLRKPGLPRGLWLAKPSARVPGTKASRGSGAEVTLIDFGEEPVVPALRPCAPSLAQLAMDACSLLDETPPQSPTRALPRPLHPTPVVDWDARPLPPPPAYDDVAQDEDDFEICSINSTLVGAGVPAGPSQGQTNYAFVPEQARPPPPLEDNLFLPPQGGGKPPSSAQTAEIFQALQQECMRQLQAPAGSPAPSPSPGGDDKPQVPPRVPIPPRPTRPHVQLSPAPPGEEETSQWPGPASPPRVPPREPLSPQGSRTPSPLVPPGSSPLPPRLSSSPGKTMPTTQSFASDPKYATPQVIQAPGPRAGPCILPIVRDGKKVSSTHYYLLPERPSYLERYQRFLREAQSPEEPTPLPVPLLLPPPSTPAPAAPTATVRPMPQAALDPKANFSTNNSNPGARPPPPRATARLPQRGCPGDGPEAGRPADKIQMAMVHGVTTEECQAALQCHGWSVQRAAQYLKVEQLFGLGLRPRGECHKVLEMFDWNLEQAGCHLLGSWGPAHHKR

With CN1CCC(n2cnc(-c3ccc(F)cc3)c2-c2ccnc(NCCO)n2)CC1 as the compound, how does the inhibition [1] read?
Its inhibition is -1.12%.

And the inhibition [2]?
The inhibition was 6.05%.

And the inhibition [3]?
Its inhibition is 5.09%.

What about the inhibition [4] of the same compound?
Its inhibition is 1.8%.

And the inhibition [5]?
Its inhibition is 3.36%.

And the inhibition [6]?
Its inhibition is 4.89%.

What about the inhibition [7] of the same compound?
The inhibition was 10.8%.

What about the inhibition [8] of the same compound?
Its inhibition is 1.7%.

What about the inhibition [9] of the same compound?
Its inhibition is 2.83%.

What about the inhibition [10] of the same compound?
The inhibition was 2.11%.

With CCn1c(-c2nonc2N)nc2cncc(C(=O)NCCNC)c21 as the compound, how does the inhibition [1] read?
The inhibition was -6.01%.

And the inhibition [2]?
The inhibition was 2.57%.

What about the inhibition [3] of the same compound?
The inhibition was 4.27%.

And the inhibition [4]?
Its inhibition is 5.54%.

And the inhibition [5]?
Its inhibition is 7.24%.

And the inhibition [6]?
Its inhibition is -0.07%.

And the inhibition [7]?
Its inhibition is 8.48%.

And the inhibition [8]?
The inhibition was 2.67%.

And the inhibition [9]?
The inhibition was 2.15%.

What about the inhibition [10] of the same compound?
Its inhibition is 1.96%.

What does the source list for CC1=C(C(=O)Nc2ccc3[nH]nc(C)c3c2)C(c2ccc(C(F)(F)F)cc2)CC(=O)N1 (stereo not given)?
inhibition [1]: -0.48%; inhibition [2]: 4.4%; inhibition [3]: 8.29%; inhibition [4]: 1.71%; inhibition [5]: 6.96%; inhibition [6]: 6.09%; inhibition [7]: 31.3%; inhibition [8]: 3.49%; inhibition [9]: 27.4%; inhibition [10]: 4.41%

Nc1ncnc2occ(-c3ccc(NC(=O)Nc4cc(C(F)(F)F)ccc4F)cc3)c12 was tested. Which inhibition [1] did it give?
The inhibition was -9.91%.

What about the inhibition [2] of the same compound?
The inhibition was 3.07% and -2.99%.

What about the inhibition [3] of the same compound?
Its inhibition is 5.25% and -1.81%.

And the inhibition [4]?
The inhibition was 63.7% and 59.4%.

And the inhibition [5]?
Its inhibition is 79% and 80.6%.

And the inhibition [6]?
The inhibition was 10.7% and 2.54%.

And the inhibition [7]?
Its inhibition is 50% and 25.8%.

And the inhibition [8]?
Its inhibition is 1.25% and -0.32%.

What about the inhibition [9] of the same compound?
The inhibition was 2.06% and -0.97%.

And the inhibition [10]?
The inhibition was 57.1% and 36.6%.

Which results are given for COc1c(C(N)=O)cc(-c2ccc(Cl)cc2)cc1-c1ccc(S(N)(=O)=O)cc1?
inhibition [1]: 4.05%; inhibition [2]: 7.49%; inhibition [3]: 3.79%; inhibition [4]: 5.29%; inhibition [5]: 7.54%; inhibition [6]: 2.66%; inhibition [7]: 3.9%; inhibition [8]: 1.22%; inhibition [9]: 3.03%; inhibition [10]: 4.76%

Which results are given for COc1ccc(-c2nn3ncccc3c2-c2ccnc(Nc3ccc(F)c(F)c3)n2)cc1?
inhibition [1]: -2.02%; inhibition [2]: 6.05%; inhibition [3]: 7.67%; inhibition [4]: 3.17%; inhibition [5]: 7.31%; inhibition [6]: 4.48%; inhibition [7]: 9.68%; inhibition [8]: 1.57%; inhibition [9]: 4.87%; inhibition [10]: 1.54%

What does the source list for Cc1c2ccc(N(C)c3ccnc(Nc4cccc(S(N)(=O)=O)c4)n3)cc2nn1C?
inhibition [1]: -6.33%; inhibition [2]: 13.8%; inhibition [3]: 50.2%; inhibition [4]: 12.4%; inhibition [5]: 53%; inhibition [6]: 16.6%; inhibition [7]: 60.1%; inhibition [8]: 1.67%; inhibition [9]: 4.21%; inhibition [10]: 4.18%

Cn1c(-c2nonc2N)nc2cnccc21 was tested. Which inhibition [1] did it give?
Its inhibition is 0.59%.

And the inhibition [2]?
Its inhibition is 4.08%.

What about the inhibition [3] of the same compound?
The inhibition was 3.99%.

What about the inhibition [4] of the same compound?
The inhibition was 1.46%.

What about the inhibition [5] of the same compound?
The inhibition was 2.07%.

And the inhibition [6]?
The inhibition was 1.08%.

What about the inhibition [7] of the same compound?
Its inhibition is 0.76%.

And the inhibition [8]?
The inhibition was 0.75%.

And the inhibition [9]?
The inhibition was 0.19%.

What about the inhibition [10] of the same compound?
The inhibition was 1.03%.

For O=C(O[C@H]1CN[C@H](C#Cc2cc3ncnc(Nc4ccc(OCc5cccc(F)c5)c(Cl)c4)c3s2)C1)N1CCOCC1, which inhibition [1] is on record?
Its inhibition is -2.54%.

What about the inhibition [2] of the same compound?
The inhibition was 5.08%.

And the inhibition [3]?
Its inhibition is 4.41%.

What about the inhibition [4] of the same compound?
The inhibition was 2.8%.

And the inhibition [5]?
Its inhibition is 7.75%.

What about the inhibition [6] of the same compound?
Its inhibition is 4.45%.

What about the inhibition [7] of the same compound?
The inhibition was 21.9%.

And the inhibition [8]?
The inhibition was 2.09%.

What about the inhibition [9] of the same compound?
Its inhibition is 2.88%.

And the inhibition [10]?
Its inhibition is 1.47%.

CS(=O)(=O)Nc1ccc(-c2ccc3c(NC(=O)C4CC4)n[nH]c3c2)cc1 was tested. Which inhibition [1] did it give?
Its inhibition is -1.82%.

And the inhibition [2]?
The inhibition was 3.96%.

What about the inhibition [3] of the same compound?
The inhibition was 7.11%.

And the inhibition [4]?
Its inhibition is 2.18%.

What about the inhibition [5] of the same compound?
Its inhibition is 10.9%.

What about the inhibition [6] of the same compound?
Its inhibition is 2.68%.

What about the inhibition [7] of the same compound?
The inhibition was 5.17%.

What about the inhibition [8] of the same compound?
The inhibition was 1.26%.

And the inhibition [9]?
The inhibition was 3.12%.

What about the inhibition [10] of the same compound?
Its inhibition is 2.98%.

For CS(=O)(=O)Nc1ccc(-c2cc(-c3ccccc3)cc(C(N)=O)c2N)cc1, which inhibition [1] is on record?
Its inhibition is 0.38%.

What about the inhibition [2] of the same compound?
Its inhibition is 0.8%.

And the inhibition [3]?
The inhibition was 1.3%.

What about the inhibition [4] of the same compound?
The inhibition was 0.34%.

And the inhibition [5]?
The inhibition was 0.58%.

And the inhibition [6]?
Its inhibition is 1.13%.

What about the inhibition [7] of the same compound?
The inhibition was 5.5%.

And the inhibition [8]?
Its inhibition is -0.09%.

What about the inhibition [9] of the same compound?
The inhibition was -0.33%.

And the inhibition [10]?
The inhibition was 3.2%.

N#Cc1cccc(Nc2ncc(-c3ccccc3)o2)c1 was tested. Which inhibition [1] did it give?
Its inhibition is -0.14%.

And the inhibition [2]?
The inhibition was 1.29%.

And the inhibition [3]?
Its inhibition is 2.29%.

What about the inhibition [4] of the same compound?
The inhibition was 0.48%.

What about the inhibition [5] of the same compound?
Its inhibition is 2.45%.

What about the inhibition [6] of the same compound?
Its inhibition is 2.36%.

What about the inhibition [7] of the same compound?
Its inhibition is 15.4%.

And the inhibition [8]?
The inhibition was 0.46%.

And the inhibition [9]?
The inhibition was 0.86%.

What about the inhibition [10] of the same compound?
Its inhibition is -0.7%.

What does the source list for N#Cc1ccc2c(-c3ccnc(NC4CC4)n3)c(-c3ccc(F)cc3)nn2c1?
inhibition [1]: -1.91%; inhibition [2]: -0.44%; inhibition [3]: 3.17%; inhibition [4]: 1.54%; inhibition [5]: 3.72%; inhibition [6]: -0.18%; inhibition [7]: 1.77%; inhibition [8]: 0.77%; inhibition [9]: 1.6%; inhibition [10]: -1.05%

Which results are given for CNC(=O)c1ncccc1Nc1nc(Nc2cc3c(cc2OC)CCCN3C(=O)CN(C)C)nc2[nH]ccc12?
inhibition [1]: 1.95%; inhibition [2]: 5.55%; inhibition [3]: 7.76%; inhibition [4]: 1.81%; inhibition [5]: -0.04%; inhibition [6]: 50%; inhibition [7]: 73%; inhibition [8]: 2.4%; inhibition [9]: 10.8%; inhibition [10]: 5.07%

What does the source list for COc1cccc(-n2ncc3c(N/N=C/c4ccc(C(=O)NCCN(C)C)cc4)ncnc32)c1?
inhibition [1]: 5.44%; inhibition [2]: 4.74%; inhibition [3]: 19.6%; inhibition [4]: 8.62%; inhibition [5]: 46.4%; inhibition [6]: 25.4%; inhibition [7]: 68.3%; inhibition [8]: 2.34%; inhibition [9]: 13.2%; inhibition [10]: 6.69%
